The record followed here is PubChem BioAssay (NCATS).

Unmarked numbers belong to inactive results. Inconclusive results are not listed. Active and inactive are the calls of the source. Calls follow the shape of the dose curve; as a rule, active = well fitted curve in the direction sought with a large enough effect; inconclusive = small, poorly fitted or top-dose-only effect, or another doubt; inactive = no such curve, though single readings can be large; an effect the other way counts as inactive or inconclusive.

A short description of experiment [1]: Primary fluorescence-based thiol-reactive (MSTI) qHTS assay for identification of artifact compounds. (AID 1845221). Also: nearly all actives have a fitted effect of over 65% in size. Also: potency is read from the fitted curve at half-maximal effect.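 As to activity change, negative = thiol reactive: thiol-reactive compounds lower the probe fluorescence signal.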 Conditions: MSTI thiol-reactivity probe, 1 h; series mostly up to 53.8 µM. An outline of the steps:
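Probe: MSTI 4 uM, PBS pH 7.4, 2% DMSO. Incubation 1 h, RT, light-protected. Readout fluorescence 525/598 nm.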
In general terms: In qHTS, concentration-response curves come from the screen itself.

Experiment [2] relates to Nanoluciferase (engineered Oplophorus gracilirostris luciferase). The experiment is described as follows: Primary Nanoluciferase (NLuc) qHTS assay for identification of artifact compounds. (AID 1845222). Also: potency is read from the fitted curve at half-maximal effect.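 As to activity, negative = inhibition: 0% = DMSO and -100% = no enzyme.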 Conditions: NLuc-conditioned medium, Nano-Glo luminescence, 5 min; series mostly up to 54.1 µM. An outline of the steps:
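Diluted conditioned medium from NLuc-expressing S16 cells treated with compounds for 15 min at room temperature, then Nano-Glo substrate added; luminescence read after 5 min. Percent inhibition versus no-enzyme and DMSO controls fitted to 4-parameter Hill equation.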

The nature of experiment [3]: Primary redox qHTS assay for identification of artifact compounds. (AID 1845223).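 Also: 0% = DMSO and 100% = reference compound.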 Conditions: Amplex Red/HRP redox cycling with DTT, fluorescence; series mostly up to 53.8 µM. The essentials: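 Redox-cycling detection via DTT (250 uM final) oxidation coupled to Amplex Red (25 uM)/HRP (250 mU/mL) in HBSS. 15 min preincubation plus 30 min after DTT, room temperature. Ex/Em 525/598 nm; 4-parameter Hill fit against DMSO and 10 uM DA3003.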

For `COc1ccc(C[C@H](N)C(=O)N[C@H]2[C@@H](O)[C@H](n3cnc4c(N(C)C)ncnc43)O[C@@H]2CO)cc1`, the Potency entry in experiment [1], in experiment [2] and in experiment [3] was “inactive” throughout.
In the case of `COc1cc([C@H]2OC[C@@H]3[C@@H](c4ccc(O[C@@H]5O[C@H](CO)[C@@H](O)[C@H](O)[C@H]5O)c(OC)c4)OC[C@]23O)ccc1O`, the Potency entry in experiment [1], in experiment [2] and in experiment [3] was “inactive” each time.
For `CCCCCCc1cccc(NC(=O)[C@H](N)CCP(=O)(O)O)c1`, in experiment [1], the activity change, negative = thiol reactive is 1.56% [at 11.5 µM]. The activity, negative = inhibition in experiment [2] is 4.9% [at 11.6 µM]. In addition, in experiment [3], the redox activity (% of DA3003) was -3.89% [at 11.5 µM].
Take `Cn1ccnc1CCOC(c1cc2nccc(C(=O)O)c2[nH]1)c1ccccc1Cl` (stereo unspecified): the Potency result in experiment [1], in experiment [2] and in experiment [3] was “inactive” throughout.
In the case of `NC(Cc1c[nH]c2ccccc12)C(=O)NC(CCC(=O)O)C(=O)O` (stereo unspecified), the Potency entry in experiment [1], in experiment [2] and in experiment [3] was “inactive” in each case.
For the compound `C=CC(C)(CC/C=C(\C)CC/C=C(\C)CC(O)/C=C(\C)C(=O)O)O[C@@H]1O[C@H](CO)[C@@H](O)[C@H](O)[C@H]1O[C@@H]1O[C@H](CO)[C@@H](O)[C@H](O)[C@H]1O` (stereo partly specified), the Potency result in experiment [1], in experiment [2] and in experiment [3] was “inactive” each time.
Regarding `CC(CO[C@@H]1O[C@H](COC(=O)/C=C/c2ccc(O)c(O)c2)[C@@H](O)[C@H](O)[C@H]1O)C1(O)COC(=O)C1` (stereo partly specified), in experiment [1], the Potency is 1.84 µM (active). The Potency result in experiment [2] and in experiment [3] was “inactive” each time.
With `CC1(C)CC[C@]2(C(=O)O)CC[C@]3(C)C(=CCC4[C@@]5(C)C[C@@H](O)[C@H](O)C(C)(C)C5CC[C@]43C)[C@@H]2[C@@H]1O` (stereo partly specified), the Potency result in experiment [1], in experiment [2] and in experiment [3] was “inactive” each time.
Take `CC(C)C(=O)c1cn(CC(=O)COc2ccc(Oc3ccccc3)cc2)c2ccc(C(=O)O)cc12`: the Potency entry in experiment [1] and in experiment [3] was “inactive” in each case. In addition, the Potency in experiment [2] is 6.01 µM (active).
For `O=c1ccn(C2OC(CO)C(O)C2O)c(=O)[nH]1` (stereo unspecified), the Potency entry in experiment [1], in experiment [2] and in experiment [3] was “inactive” throughout.
In the case of `O=C(CCCCc1ccc2ccccc2c1)C(F)(F)F`, the Potency result in experiment [1], in experiment [2] and in experiment [3] was “inactive” in each case.
Regarding `Nc1nonc1C(=Nc1ccc(F)c(Cl)c1)NO`, the Potency entry in experiment [1], in experiment [2] and in experiment [3] was “inactive” in each case.
With `C#C[C@]1(O)CC[C@H]2[C@@H]3CCC4=C/C(=N/O)CC[C@@H]4[C@H]3CC[C@@]21CC`, the Potency entry in experiment [1], in experiment [2] and in experiment [3] was “inactive” throughout.
Regarding `Cc1nc2c(-c3cnc(N)nc3)nc(N3CCOCC3)nc2n1C(C)C`, the Potency result in experiment [1], in experiment [2] and in experiment [3] was “inactive” in each case.
Regarding `C=C(C)C1CC2(CO)C(=CC1=O)CCC(O)C2C` (stereo unspecified), the Potency result in experiment [1], in experiment [2] and in experiment [3] was “inactive” each time.
Turning to `CCCOc1ccn2c(C(C)=O)cc(-c3ccccc3S(C)(=O)=O)c2c1`, the Potency result in experiment [1], in experiment [2] and in experiment [3] was “inactive” throughout.
Take `CC(C)(O)c1ccc2c(c1)C(O)CC1C(C)(C(=O)O)CCCC21C` (stereo unspecified): the Potency entry in experiment [1], in experiment [2] and in experiment [3] was “inactive” each time.
As for `COc1ccc(C(O[C@@H]2O[C@H](CO)[C@@H](O)[C@H](O)[C@H]2O)C(CO)Oc2ccc(/C=C/CO)cc2OC)cc1O` (stereo partly specified), the Potency in experiment [1] was 5.19 µM (active). The Potency result in experiment [2] and in experiment [3] was “inactive” each time.
Consider `COC(=O)CC[C@@H](C)[C@H]1CC[C@H]2[C@@H]3CC(=O)[C@H]4C[C@H](OC(C)=O)CC[C@]4(C)[C@H]3CC[C@]12C`, for which the Potency result in experiment [1], in experiment [2] and in experiment [3] was “inactive” each time.
In the case of `C[C@@H]1C(=O)O[C@H]2[C@H]1CC[C@@]1(C)C(=O)C=C[C@](C)(O)[C@H]21`, in experiment [1], the Potency is 21.2 µM (active). In addition, the Potency entry in experiment [2] and in experiment [3] was “inactive” throughout.
Regarding `C=C1CCC(OC(C)=O)C2(C)CC3(O)OC(=O)C(C)=C3CC12` (stereo unspecified), the Potency result in experiment [1], in experiment [2] and in experiment [3] was “inactive” in each case.
For `C[C@@H]1C[C@H](O)/C=C/[C@H](O)[C@@H](O)CC(=O)O1`, the Potency entry in experiment [1], in experiment [2] and in experiment [3] was “inactive” each time.
With `C=C1C2=CC(O)C(C)C1(C)CC/C(C)=C/CCC1(C)OC1C2=O` (stereo unspecified), the Potency entry in experiment [1], in experiment [2] and in experiment [3] was “inactive” in each case.
Consider `CNC(=O)[C@H]1O[C@@H](n2cnc3c(NCc4ccc(N)c(I)c4)ncnc32)[C@H](O)[C@@H]1O`, for which the activity change, negative = thiol reactive in experiment [1] is 20.2% [at 11.5 µM]. The activity, negative = inhibition in experiment [2] was -0.867% [at 11.6 µM]. In addition, the redox activity (% of DA3003) in experiment [3] was 1.11% [at 11.5 µM].
`C=C(C(=O)OC)C1CCC2(C)C(O[C@@H]3O[C@H](CO)[C@@H](O)[C@H](O)[C@H]3O)CC(=O)C(C)C2C1O` (stereo partly specified): in experiment [1], the Potency was 4.12 µM (active). Further, the Potency result in experiment [2] and in experiment [3] was “inactive” in each case.
On to `Nc1ncnc2c1ncn2[C@H]1CCCO1`, for which the Potency entry in experiment [1], in experiment [2] and in experiment [3] was “inactive” throughout.
As to `CC(=O)O[C@@H]1C[C@@]23C[C@@]24CC[C@H](OC2OC[C@@H](O)[C@H](O)[C@H]2O)C(C)(C)[C@@H]4CC[C@H]3[C@]2(C)CC3OC4(C[C@@H](C)C3[C@@]12C)OCC1(C)OC14` (stereo partly specified), the Potency entry in experiment [1], in experiment [2] and in experiment [3] was “inactive” in each case.
